Structures can show the parent of a compound that is named as a salt.
Test system: MDA-MB-468
Assay: phospho-S6 immunofluorescence (DAPI-normalised), per-plate z-score; higher = higher phospho-S6 signal (less pathway suppression)
Settings: 24 h
Procedure: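 GPCR-targeted compound library (MedChemExpress HY-L006) tested on MDA-MB-468 PTEN-null TNBC cells in 384-well plates at 0.1, 1 or 10 uM, combined with vehicle, GDC0941 450 nM or lapatinib 1 uM, for 24 h. Phospho-S6 (S240/244) immunofluorescence normalised to DAPI and expressed as a per-plate z-score; values are the mean of biological triplicates.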

| SMILES | phospho-S6 immunofluorescence (z-score) (co-treatment: GDC0941 450 nM) | phospho-S6 immunofluorescence (z-score) (co-treatment: lapatinib 1 uM) | phospho-S6 immunofluorescence (z-score) (co-treatment: vehicle) |
| --- | --- | --- | --- |
| O=C(/C=C/c1ccc(Cl)cc1)N1CCC2(CC1)CN(Cc1ccc(Cl)c(Cl)c1)C(=O)O2 (compound 10 µM) | -2.76 | -2.4 | -1.92 |
| CCc1c(C(=O)NCCc2ccc(N3CCCCC3)cc2)[nH]c2ccc(Cl)cc12 (compound 10 µM) | -1.02 | -0.3 | 0.27 |
| CC(C)(C)C(=O)C(=Nc1ccc(Cl)cc1)NNc1ccc(Cl)cc1 (compound 10 µM) | -3.52 | -6.25 | -3.76 |
| CN(C)[C@@H]1CCc2[nH]c3ccc(NC(=O)c4ccc(F)cc4)cc3c2C1 (compound 10 µM) | 0.67 | -1.38 | -0.54 |
| CC(C)(O)c1ccccc1CC[C@@H](SCC1(CC(=O)O)CC1)c1cccc(/C=C/c2ccc3ccc(Cl)cc3n2)c1 [Montelukast (sodium)] (compound 10 µM) | 0.45 | 0.97 | 1.39 |
| CCCN[C@H]1CCc2nc(N)sc2C1 [Pramipexole (dihydrochloride)] (compound 10 µM) | 0.87 | 0.31 | 0.17 |
| CN1CCC(=C2c3ccccc3C=Cc3ccccc32)CC1 [Cyproheptadine (hydrochloride)] (compound 10 µM) | -0.64 | -1.26 | 0.16 |
| CC(C)COc1ccc(CNC(=O)N(Cc2ccc(F)cc2)C2CCN(C)CC2)cc1 [Pimavanserin] (compound 10 µM) | -2.66 | -2.95 | -2.1 |
| CC#C[C@]1(O)CC[C@H]2[C@@H]3CCC4=CC(=O)CCC4=C3[C@@H](c3ccc(N(C)C)cc3)C[C@@]21C [Mifepristone] (compound 10 µM) | -2.47 | 1.14 | -0.01 |
| CCCN(CCc1cccs1)[C@H]1CCc2c(O)cccc2C1 [Rotigotine] (compound 10 µM) | 0.53 | -0.05 | -0.73 |
| Cc1ccc(Sc2ccccc2N2CCNCC2)c(C)c1 [Vortioxetine] (compound 10 µM) | -5.05 | -7.7 | -6.93 |
| COc1ccccc1N1CCN(CCN(C(=O)C2CCCCC2)c2ccccn2)CC1 (compound 10 µM) | -0.49 | 0.26 | -0.79 |
| COc1ccccc1Oc1c(NS(=O)(=O)c2ccc(C(C)(C)C)cc2)nc(-c2ncccn2)nc1OCCO [Bosentan] (compound 10 µM) | 0.53 | 0.78 | 1.05 |
| O=c1cc(CN2CCOCC2)occ1OCCCCCSc1ccnc2cc(C(F)(F)F)ccc12 (compound 10 µM) | -2.93 | -3.04 | -3.82 |
| Cc1cc2c(s1)Nc1ccccc1N=C2N1CCN(C)CC1 [Olanzapine] (compound 10 µM) | 0.77 | 0.3 | 0.35 |
| CCCCC(=O)N(Cc1ccc(-c2ccccc2-c2nnn[nH]2)cc1)[C@H](C(=O)O)C(C)C.CCOC(=O)[C@H](C)C[C@@H](Cc1ccc(-c2ccccc2)cc1)NC(=O)CCC(=O)O (compound 10 µM) | 0.23 | 0.37 | 0.21 |
| CCN1CCCC1CNC(=O)c1cc(S(=O)(=O)CC)c(N)cc1OC (configuration not stated) [Amisulpride] (compound 10 µM) | 0.37 | 0.58 | 0.83 |
| NC[C@H](O)c1ccc(O)c(O)c1 [Norepinephrine (bitartrate monohydrate)] (compound 10 µM) | 0.52 | 1.81 | 0.17 |
| CC(C)(N)C(=O)N[C@H](COCc1ccccc1)C(=O)N1CCC2(CC1)CN(S(C)(=O)=O)c1ccccc12 [Ibutamoren (Mesylate)] (compound 10 µM) | -2.77 | -7.75 | -5.38 |
| CN(C)CCCN1c2ccccc2Sc2ccccc21 [Promazine (hydrochloride)] (compound 10 µM) | -0.07 | -1.25 | 0.4 |
| C[C@H]1CN(C[C@H](Cc2ccccc2)C(=O)NCC(=O)O)CC[C@@]1(C)c1cccc(O)c1 [Alvimopan (dihydrate)] (compound 10 µM) | -0.22 | 0.49 | -0.86 |
| CCCC(=O)OC(CNC(C)(C)C)COc1nsnc1N1CCOCC1 (racemic) [(RS)-Butyryltimolol] (compound 10 µM) | 0.09 | -0.58 | -0.47 |
| Cc1nccn1CC1CCc2c(c3ccccc3n2C)C1=O (configuration not stated) [Ondansetron (hydrochloride dihydrate)] (compound 10 µM) | 0.11 | -0.58 | 0.16 |
| Nc1ccc(/C=C/c2cccc(C(=O)O)n2)cc1 (compound 10 µM) | 0.9 | 0.88 | 1.07 |

Source: the supplement of paper PMC7411640
